# Screening results deposited in PubChem by National Center for Advancing Translational Sciences (NCATS).
# The list is not random: actives were taken first. Their share in the collection is about 12%.
# HP1b binding inh: HTS for Inhibitors of HP1-beta Chromodomain Interactions with Methylated Histone Tails; AlphaScreen HP1-beta / biotin-H3K9me3 peptide binding; Chromobox protein homolog 1 (Homo sapiens), P83916; Potency, µM (doses to about 114 µM), most hits filed as inhibitors; AID 540317, 2011; 0.56% of 390,000 active; further: nearly all actives have a fitted effect of over 70% in size
#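 AlphaScreen: HP1-beta (50 nM) preformed 30 min with biotin-H3(1-18)K9me3 peptide (50 nM) in PBS pH 7.4, 0.01% Tween-20. Compound added for 30 min at RT, then streptavidin donor/nickel chelate acceptor beads (10 ug/mL) for 30 min.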
# BAZ2B inh: qHTS Assay for Inhibitors of BAZ2B; 4.4% of 360,000 active; Potency, µM (highest dose often 114 µM), hits mostly inhibitors; Bromodomain adjacent to zinc finger domain protein 2B (Homo sapiens), Q9UIF8; AlphaScreen BAZ2B-H3K14Ac peptide displacement; AID 504333, 2011; further: nearly all actives have a fitted effect of over 60% in size
# Target sequence (Q9UIF8 whole entry, looked up, the tested form may be a part): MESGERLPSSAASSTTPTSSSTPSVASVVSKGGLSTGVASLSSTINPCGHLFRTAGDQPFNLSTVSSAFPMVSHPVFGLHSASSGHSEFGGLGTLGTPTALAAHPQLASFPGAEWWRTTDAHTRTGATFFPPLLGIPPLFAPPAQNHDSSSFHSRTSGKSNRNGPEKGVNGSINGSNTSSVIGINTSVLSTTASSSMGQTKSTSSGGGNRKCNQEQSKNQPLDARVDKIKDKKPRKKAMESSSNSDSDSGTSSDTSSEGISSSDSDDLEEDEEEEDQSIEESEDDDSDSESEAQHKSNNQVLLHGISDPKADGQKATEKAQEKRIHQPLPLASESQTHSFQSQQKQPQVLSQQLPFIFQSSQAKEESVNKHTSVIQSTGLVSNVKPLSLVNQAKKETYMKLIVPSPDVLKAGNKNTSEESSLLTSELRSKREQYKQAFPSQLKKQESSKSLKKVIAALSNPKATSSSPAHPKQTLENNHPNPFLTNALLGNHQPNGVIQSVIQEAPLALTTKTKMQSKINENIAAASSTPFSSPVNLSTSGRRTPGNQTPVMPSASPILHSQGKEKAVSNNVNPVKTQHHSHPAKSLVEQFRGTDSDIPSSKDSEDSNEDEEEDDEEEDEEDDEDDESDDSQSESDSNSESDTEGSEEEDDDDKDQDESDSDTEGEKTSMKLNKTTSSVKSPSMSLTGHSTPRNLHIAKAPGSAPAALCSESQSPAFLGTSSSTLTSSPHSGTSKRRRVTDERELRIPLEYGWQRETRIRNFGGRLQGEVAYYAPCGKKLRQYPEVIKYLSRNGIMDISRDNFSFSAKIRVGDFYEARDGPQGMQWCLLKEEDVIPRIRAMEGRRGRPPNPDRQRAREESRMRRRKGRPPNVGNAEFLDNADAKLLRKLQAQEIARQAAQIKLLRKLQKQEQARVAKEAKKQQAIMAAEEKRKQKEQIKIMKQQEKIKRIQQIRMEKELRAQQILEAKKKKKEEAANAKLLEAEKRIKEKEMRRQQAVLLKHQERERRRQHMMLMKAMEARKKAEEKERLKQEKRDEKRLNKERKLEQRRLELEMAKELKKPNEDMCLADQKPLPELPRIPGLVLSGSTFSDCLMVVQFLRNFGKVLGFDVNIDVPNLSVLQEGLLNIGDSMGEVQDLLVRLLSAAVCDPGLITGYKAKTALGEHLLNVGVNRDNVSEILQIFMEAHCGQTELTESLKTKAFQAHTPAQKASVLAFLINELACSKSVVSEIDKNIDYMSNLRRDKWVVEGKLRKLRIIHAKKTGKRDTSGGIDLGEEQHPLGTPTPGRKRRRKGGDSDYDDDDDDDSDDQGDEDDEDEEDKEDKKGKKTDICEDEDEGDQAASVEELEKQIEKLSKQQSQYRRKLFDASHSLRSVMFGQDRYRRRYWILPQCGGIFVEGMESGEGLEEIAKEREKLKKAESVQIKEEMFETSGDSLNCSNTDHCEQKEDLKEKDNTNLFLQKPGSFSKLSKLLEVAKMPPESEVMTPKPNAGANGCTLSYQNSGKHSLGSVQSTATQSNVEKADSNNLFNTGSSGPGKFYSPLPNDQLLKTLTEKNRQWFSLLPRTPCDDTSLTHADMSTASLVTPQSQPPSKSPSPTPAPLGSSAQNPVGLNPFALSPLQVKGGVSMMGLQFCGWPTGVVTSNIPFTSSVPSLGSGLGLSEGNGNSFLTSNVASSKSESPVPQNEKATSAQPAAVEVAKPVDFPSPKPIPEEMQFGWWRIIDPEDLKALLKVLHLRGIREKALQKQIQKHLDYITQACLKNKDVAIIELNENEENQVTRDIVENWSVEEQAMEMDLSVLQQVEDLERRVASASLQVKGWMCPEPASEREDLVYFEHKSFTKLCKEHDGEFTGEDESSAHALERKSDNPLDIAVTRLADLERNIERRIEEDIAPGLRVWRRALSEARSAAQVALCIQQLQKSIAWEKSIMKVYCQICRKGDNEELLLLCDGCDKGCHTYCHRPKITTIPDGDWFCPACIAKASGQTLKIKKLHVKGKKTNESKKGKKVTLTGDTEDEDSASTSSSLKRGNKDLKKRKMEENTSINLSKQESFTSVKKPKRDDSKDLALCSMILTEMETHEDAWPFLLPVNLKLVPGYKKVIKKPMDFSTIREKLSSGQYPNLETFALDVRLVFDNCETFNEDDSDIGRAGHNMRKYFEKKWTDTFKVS
#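 Multi-concentration screen (max 110 uM) measuring displacement of acetylated histone H3 peptide from BAZ2B by AlphaScreen, using 50 nM protein, 50 nM peptide and 10 ug/mL streptavidin donor plus Ni-chelate acceptor beads.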
# JMJD2A Tudor inh: qHTS Assay for Inhibitors of JMJD2A-Tudor Domain | Lysine-specific demethylase 4A (Homo sapiens), O75164 | AlphaScreen JMJD2A-Tudor / H3K4me3 peptide binding | Potency, µM (highest dose often 114 µM), usual class: inhibitors | 4.4% of 390,000 active | AID 504339, 2011; further: nearly all actives have a fitted effect of over 50% in size
# L3MBTL1 block: qHTS Assay for the Inhibitors of L3MBTL1 | AlphaScreen L3MBTL1–H3K9me1 peptide binding | Potency, µM (titrated, usually from 57.1 µM), actives largely listed as inhibitors | Lethal(3)malignant brain tumor-like protein 1 (Homo sapiens), Q9Y468 | 0.66% of 230,000 active; further: nearly all actives have a fitted effect of over 60% in size
#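 L3MBTL1 (50 nM) pre-complexed 30 min with biotinylated H3(1-15)K9me1 peptide (75 nM), then compounds added for 30 min at room temperature; AlphaScreen streptavidin donor/nickel chelate acceptor beads (10 ug/mL final) read after 30 min dark incubation.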
# Sfp PPTase inh: qHTS Assay for Inhibitors of Bacillus subtilis Sfp phosphopantetheinyl transferase (PPTase). 4'-phosphopantetheinyl transferase ffp (Bacillus subtilis), Q9F4F7. Biochemical Sfp PPTase activity, qHTS. Potency, µM, hits mostly inhibitors. 3.5% of 310,000 active. AID 1490, 2009;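 further: the enzyme is Sfp with the accession as filed and its product quenches rhodamine fluorescence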
#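 Fluorescence-quenching assay: 15 nM Sfp-PPTase preincubated 15 min at room temperature with compound, then 5 uM rhodamine-CoA and 12.5 uM BHQ-2-labelled YbbR peptide added. Fluorescence (ex 525/em 598 nm) read at start and after 30 min; difference gives rate.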
# G9a block: qHTS Assay for Inhibitors of Histone Lysine Methyltransferase G9a; G9a H3K9 monomethylation, AlphaScreen, 2 h; Potency, µM (series often up to 102 µM), usual class: inhibitors; 8.8% of 350,000 active; further: nearly all actives have a fitted effect of over 75% in size
#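 Compounds were preincubated with 20 nM G9a for 15 min, after which biotinylated H3K9 peptide (500 nM) and SAM (20 uM) started a 2 h room-temperature reaction. Monomethylated product was quantified by antibody-based AlphaScreen chemiluminescence.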
# A number is an active result; n = inactive; u = inconclusive; x = no result shown; [ ] = dose if it differs, or a comment. The call rests on the fitted dose curve; in most records, active means well fitted curve in the direction sought with a large enough effect; inconclusive means small, poorly fitted or top-dose-only effect, or another doubt; inactive means no such curve, though single readings can be large; an effect the other way counts as inactive or inconclusive.
SMILES,HP1b binding inh,BAZ2B inh,JMJD2A Tudor inh,L3MBTL1 block,Sfp PPTase inh,G9a block
Cc1cc[n+](CC(=O)c2ccc(NC(=O)c3ccccc3)cc2)cc1,n,n,n,x,n,u
S=C(c1cn(CCOc2cccc3ccccc23)c2ccccc12)N1CCCC1,n,n,u,n,n,u
CCc1ccccc1N(C)C(=O)c1cc2c(=O)oc3ccccc3c2s1,n,n,n,x,x,n
N#CC1=C2SCC(O)(c3ccccc3)N2C(=O)CC1c1cccs1 (stereo not drawn),n,u,n,n,18µM,50µM
Cc1cc(C)c2c(N=NN3CCCCC3)[nH]nc2n1,n,n,n,n,n,44.7µM
Cc1cc(C)c(OCC(=O)N(Cc2ccc(N(C)C)cc2)C2CCS(=O)(=O)C2)c(C)c1 (stereo not drawn),n,u,u,u,n,x
Cc1ccccc1-n1c(SCc2c(C)noc2C)nnc1-c1ccncc1,n,n,n,n[11.4 µM],n,n[12.7 µM]
CCn1cc(S(=O)(=O)c2cc(C)cc(C)c2)c(=O)c2cc(F)c(N3CCN(c4ccccc4)CC3)cc21,n,n,n,x,x,n
Cc1ccc(OCC(=O)Nc2nnc(S(=O)(=O)N3CCCCCC3)s2)cc1C,n,n,n,n,n,x
CC(C(=O)Nc1ccccc1F)N1CCN(C)CC1 (stereo not drawn),x,50µM,x,x,u,u
CCOC(=O)C1CCCN(C(c2ccccn2)c2c(C)[nH]c3ccccc23)C1 (stereo not drawn),n,n,n,n,45µM,1.4µM
CCOC(=O)c1scc(-c2ccccc2)c1S(=O)(=O)Nc1ccc(N(C)C)cc1,u,20µM,14µM,x,x,4.5µM
CC(C)n1c(C(O)c2ccc3c(c2)OCO3)nc2ccccc21 (stereo not drawn),n,n,n,n,n,71µM
CC(C)Cn1c(-c2csc3ccccc23)n[nH]c1=S,n,n,79µM,n,n,u
Cc1cc(C(=O)NN)c2cc(Br)ccc2n1,n,u,n,x,n,u
Cc1ccc(S(=O)(=O)N2CCN(c3nc(-c4ccc(CN5CCNCC5)s4)nc4ccccc34)CC2)cc1,n,x,u,x,x,x
Fc1ccc(Nc2nc(NCc3ccco3)nc3nccnc23)cc1,n,x,n,x,x,x
CC(=O)C(Sc1nc(-c2ccccc2Cl)nc2c1c(=O)n(C)c(=O)n2C)C(=O)N(C)C (stereo not drawn),n,n,n,x,x,n
CCOC(=O)c1c(-c2ccccc2)csc1NC(=S)N(CC)CC,n,n,n,n,n,22.4µM
CC(C)n1c(SCC(=O)N2CCCCC2)nc2c1c(=O)n(C)c(=O)n2C,n,n,n,x,n,n
O=C1CC(c2ccc(S(=O)(=O)N3CCCCC3)cc2)CN1 (stereo not drawn),n,n,n,n[11.4 µM],n,n
Nc1ccc2oc(=O)ccc2c1I,x,x,x,x,n,x
Cc1ccc(Cl)cc1Nc1nc(-c2sc(NC(=O)c3ccco3)nc2C)cs1,n,u,u,n,n,u
COCCNC(=O)C1CCN(S(=O)(=O)c2ccc3c(c2)CCCN3C(C)=O)CC1,n,n,n,x,x,n
Cc1cccc(N2CCN(C(=O)c3cc4ccc5cccnc5c4[nH]3)CC2C)c1 (stereo not drawn),n,28µM,28µM,x,x,u
SMILES,HP1b binding inh,BAZ2B inh,JMJD2A Tudor inh,L3MBTL1 block,Sfp PPTase inh,G9a block
N#CC(c1nc2ccccc2nc1N1CCCC1)S(=O)(=O)c1cccs1 (stereo not drawn),n,n,u,n,50µM,13µM
CCN(CCCNC(=O)CCc1nc(-c2ccc(C)cc2)no1)c1cccc(C)c1,u,u,n[11.4 µM],n,n,45µM
Cc1cc(NC(c2cccnc2)c2c(C)[nH]c3ccccc23)no1 (stereo not drawn),n,n,n,n,n,n[12.7 µM]
COc1cccc(CNCc2ccc(OC)c3ccccc23)c1OC,40µM,20µM,3.2µM,x,n,n[2.33 µM]
COc1ccc(CCn2c(N)c(C(=O)NCc3ccco3)c3nc4ccccc4nc32)cc1,n,n,n,n,u,n
Cc1ccc(C)c(OCCCC(=O)N2CCOCC2)c1,n,n,u,n,n,44.7µM
